Screening data deposited in PubChem BioAssay by National Center for Advancing Translational Sciences (NCATS).
Most compounds without a hit are left out; they make up all but 21% or so of the library.
NS1 inh: qHTS Assay for Inhibitors of Influenza NS1 Protein Function; Potency, µM (titrated, usually from 46.1 µM), inactives show top-dose activity, positive = more growth; AID 2326, 2010; 270,000 tested, 0.4% active; also: potency is read from the fitted curve at half-maximal effect; actives are rising curves; nearly all actives have a fitted effect of over 50% in size
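Compounds were scored for reversing the slow growth caused by influenza A NS1 in S. cerevisiae, measured by optical density at 600 nm. Assay medium contained 2% galactose at pH 6.0; NS1-free yeast of the same strain were the positive control.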
SARS PLP yeast: qHTS of Yeast-based Assay for SARS-CoV PLP; AID 485353, 2010; S. cerevisiae expressing SARS-CoV PLpro, growth rescue; 330,000 tested, 0.19% active; Potency, µM (titrated, usually from 32.9 µM), without a hit: top-dose activity, positive = growth rescue, most hits filed as activators; also: potency is read from the fitted curve at half-maximal effect; 0% is about no effect; nearly all actives have a fitted effect of over 55% in size
CHX counter-1: Cycloheximide Counterscreen for Small Molecule Inhibitors of Shiga Toxin; cell reporter, cycloheximide protein synthesis inhibition counterscreen; max response, %; 300,000 tested, 12% active; AID 2314, 2010; in the data active = max response mostly above about 13%, no sharp cut-off; inactive = mostly below about 14%; also: read at 38.3 µM for the half of the compounds with a filed dose; 0% is about no effect
Pf growth 96h: Primary qHTS for delayed death inhibitors of the malarial parasite plastid, 96 hour incubation | 320,000 tested, 6.9% active | Potency, µM (top dose mostly 28.7 µM), for the others: at the highest dose activity change, negative = inhibition, usual class: inhibitors | P. falciparum luciferase reporter growth, 96 h; active = well fitted inhibition curve with a large enough effect; inconclusive = small, poorly fitted or top-dose-only effect, or another doubt; inactive = no such curve, though single readings can be large or run the other way; also: potency is read from the fitted curve at half-maximal effect; % is scaled to controls: 0 for no effect and ±100 for the full control effect
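Luminescence readout: decreased luciferase signal marks inhibited growth of reporter-expressing P. falciparum in infected red cells (2% hematocrit, 0.05% parasitemia final), exposed to compound two generations (96 h, 37 C, 5% CO2).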
Pf growth 48h: Primary qHTS for delayed death inhibitors of the malarial parasite plastid, 48 hour incubation | 310,000 tested, 5.9% active | P. falciparum luciferase growth in erythrocytes, 48 h | Potency, µM (top dose mostly 28.7 µM), for inactives: top-dose activity change, negative = inhibition, hits mostly inhibitors; active = well fitted inhibition curve with a large enough effect; inconclusive = small, poorly fitted or top-dose-only effect, or another doubt; inactive = no such curve, though single readings can be large or run the other way; also: potency is read from the fitted curve at half-maximal effect; % is scaled to controls: 0 for no effect and ±100 for the full control effect
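In quantitative HTS format, infected erythrocytes bearing luciferase-reporter parasites were treated for a single generation at 37 C. Luminescence after adding detection reagent served as the growth measure.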
Shiga toxin inh: A qHTS for Small Molecule Inhibitors of Shiga Toxin; Vero cells, Shiga toxin protein synthesis inhibition reporter; 290,000 tested, 9.2% active; inhibition, % at 38.7 µM; in the data active = inhibition mostly above about 28%, no sharp cut-off; inactive = mostly below about 43%; also: 0% is about no effect
CHX counter-2: Cycloheximide Counterscreen for Small Molecule Inhibitors of Shiga Toxin (Confirmatory); shares compounds with Shiga toxin inh; Cycloheximide counterscreen, protein synthesis reporter, Shiga toxin assay; Potency, µM (highest dose often 38.3 µM), inactives show at the top dose activity (activation), hits mostly activators; 510 tested, 3% active; also: potency is read from the fitted curve at half-maximal effect; 0% is about no effect
* marks the source's active call; other numbers are inactive results; ? = inconclusive; · = not tested or not shown; [ ] = remark or other dose. Unless noted, calls follow the shape of the full dose curve.

SMILES | NS1 inh | SARS PLP yeast | CHX counter-1 | Pf growth 96h | Pf growth 48h | Shiga toxin inh | CHX counter-2
CCOC(=O)/C=c1\s/c(=C(\C#N)C(=O)NC)n(-c2ccccc2)c1=O | 17% | 2% | 0 | 43% | 33% | -3 | ·
CCN(CC)S(=O)(=O)c1ccc(OCC(=O)NCc2ccco2)cc1 | 3% | 0% | 0 | -13% | 3% | -14 | ·
CCNc1nnc(-c2ccccc2OC)s1 | -32% | -5% | -1 | ? | 23% | 73* | 4%
O=C(NCc1ccco1)c1noc2c1CCCC2 | -5% | 7% | 10 | · | 59% | 42* | ?
COc1ccc(Nc2cccc(Cl)c2)c(C(=O)O)c1 | -35% | -15% | 13 | 21% | 76% | 70 | ·
CC(C)N1CC(O)=C(c2ccccc2)C1=N | 2% | 2% | 1 | 27% | 13% | 30 | ·
Cc1ccc(CSc2nnc(CCCCCNC(=O)OC(C)(C)C)o2)cc1 | -33% | 0% | -3 | -20% | ? | 25* | -1%
O=C(Nc1ccc(F)cc1)c1cc(-c2ccccc2)no1 | 7% | 0% | -4 | 86% | 36% | 31 | ·
COc1ccc(N2CCN(C(=O)C(=O)c3c(C)n(C)c4ccccc34)CC2)cc1 | · | -1% | 7 | -46% | -16% | -3 | ·
Cc1cc2nc(CCN3CCOCC3)n(S(=O)(=O)c3ccc(C(C)(C)C)cc3)c2cc1C | 8% | 7% | 12 | 21% | ? | 38* | ?
CCn1ccc(C(=O)NC2=NCCS2)n1 | 1% | -14% | 17 | 44% | 42% | 31* | 6%
O=C(Cc1ccc(Br)cc1)OCC(=O)N1CCCCCC1 | · | 9% | · | · | · | · | ·
CC1CCCN(CCSc2ccc(Cl)cc2)C1 (stereo not drawn) | 3% | -7% | -1 | -20% | 2% | 30* | 0%
C/C(=N\NC(=O)CNC(=O)c1ccccc1F)c1ccco1 | -1% | 1% | 2 | ? | 39% | -5 | ·
CCOC(=O)c1ccc(N/C=C/C(=O)c2ccc(OC)c(OC)c2)cc1 | -5% | -9% | 14 | -10% | -12% | 58* | 3%
O=C(Cc1cccs1)Nc1nc(-c2ccc(F)c(F)c2)cs1 | -1% | -5% | 11 | ? | ? | 44* | 4%
CCOc1ncccc1C(=O)Nc1c(C)n(C)n(-c2ccccc2)c1=O | -16% | 8% | 9 | 25% | -4% | 32* | 4%
C=CCCN(Cc1ccc(OC)cc1)S(=O)(=O)c1ccccc1Br | · | · | -4 | · | · | 27 | ·
CC1C(=O)N(Cc2ccccc2F)c2ccccc2N1C(=O)c1c(F)cccc1F (stereo not drawn) | -10% | -8% | -7 | ? | ? | 14 | ·
CCCn1nnc(NC(=O)COc2ccc(C3CCCCC3)cc2)n1 | -49% | -8% | -4 | ? | ? | 75* | -1%
O=C(O)Cc1ccc2oc(-c3ccccn3)nc2c1 | 11% | 0% | 13 | 23% | -1% | 38* | ?
Cc1cc(C)nc(SCc2nc3ccccc3n2C)n1 | -16% | 0% | 13 | ? | 31% | 41* | 8%
CCOc1ccc2oc(C(=O)NNC(=O)c3csc(N4CCOCC4)n3)c(C)c2c1 | 15% | -8% | 3 | 5% | 1% | -3 | ·
COc1ccc2cc1Oc1ccc(cc1)C[C@@H]1c3c(cc(OC)c4c3Oc3cc5c(cc3O4)CCN[C@H]5C2)CCN1C | -8% | · | · | · | · | · | ·
O=C(c1cc(-c2ccc(Cl)cc2Cl)on1)N1CCN(C(=O)c2ccco2)CC1 | -65% | -22% | 6 | -11% | 68% | 62 | ·
O=C(Cc1ccc(Cl)cc1)Nc1cccc(-c2nnc(-c3ccco3)o2)c1 | 6% | 1% | 3 | -29% | ? | -3 | ·
CCN(C(=O)COC(=O)/C=C/c1c(C)nn(Cc2ccc(C)cc2)c1C)C1CCS(=O)(=O)C1 (stereo not drawn) | · | -7% | -1 | -30% | 3% | -8 | ·
